The text below walks through data of paper PMC5540273 (PLoS ONE, 2017).

SMILES strings stand for the structures.
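Further: KINOMEscan kinase panel screen.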

The test system of this assay is T1, RSK3(Kin.Dom.2-C-terminal).
T1 construct: gene RPS6KA2
The conditions noted are these: concentration: 1 μM, replicates: in singlicate; n = 1.
Take `Cc1cccc(-c2nc(-c3ccc(S(C)(=O)=O)cc3)sc2-c2ccncc2)c1`: the “%Inh” value is 4%.

Consider `CN1c2ccc(CNc3ccc(F)cc3)cc2-c2c(cnn2C)S1(=O)=O`, for which the “%Inh” value was found to be 8%. The result for `O=C1Cc2cc(Nc3nc(NCc4cccc(S(=O)(=O)C(F)(F)F)c4)ncc3C(F)(F)F)ccc2N1` reads 0%; that for `COc1cc2c(cc1OC[C@@H](O)CO)ncc1c3ccc(C#N)cc3[nH]c21`, 11%. Consider `COc1ccc(S(=O)(=O)NC2CCN(c3cc(C)nc(Nc4cccc(C#N)c4)n3)CC2)cc1.O=C(O)C(F)(F)F` [GSK1653539], for which the “%Inh” value was determined as 0%. The result for `[2H]C([2H])(c1cccc(C(F)(F)F)c1C)n1ccn2c(=O)nc(N3CCOCC3)cc12` [GSK2336394] reads 0%. On to `Cc1cccc(-c2nc(Nc3ccc4ncsc4c3)c3ccccc3n2)n1` [GW867588], for which the “%Inh” value is on record as 9%. The result for `COc1cc2ncn(-c3cc(OCc4sccc4Cl)c(C(N)=O)s3)c2cc1OC` [GSK448459] reads 0%; that for `CCc1ccnc(/C=C/c2n[nH]c3cc(Sc4ccccc4C(=O)NC)ccc23)c1`, 6%.

In the case of `C[C@@H](Oc1cc(-n2cnc3ccc(NC(=O)NC(C)(C)C)cc32)sc1C(N)=O)c1ccccc1Cl` [GSK346294], the “%Inh” value is 9%. The result for `COc1cc2c(cc1OCCN1CCN(C)CC1)ncc1c3ccc(C#N)cc3[nH]c21` reads 47%. The result for `COCCNC(=O)c1ccc(-c2cc(C(=O)NC3CC3)cc(F)c2C)cc1` [GW868318] reads 0%; that for `COc1cc(Nc2nccc(N3CCC(NC(=O)c4cccc(NC(C)=O)c4)C3)n2)cc(OC)c1OC` (centres unmarked) [GSK1379754], 0%; that for `CN1c2ccc(NCc3ccc(F)cc3)cc2-c2c(cnn2C)S1(=O)=O`, 22%. In the case of `Cc1nnc(-c2ccc3ncc(-c4ccc(S(C)=O)cc4)n3c2)o1` (centres unmarked), the “%Inh” value is 31%. The result for `O=C(NCCCN1CCOCC1)c1cccc(Nc2nccc(Nc3ccc(Oc4ccccc4)cc3)n2)c1` [GW663929] reads 10%; that for `Cc1cccc(Cn2ccn3c(=O)cc(N4CCOCC4)nc23)c1` [GSK2297542], 44%; that for `Nc1nc(-c2ccc3c(N)n[nH]c3c2)cc(N2CCCC2)n1` [GSK2227430], 17%. The result for `Fc1ccc(-c2ncn(CCCN3CCOCC3)c2-c2cccnc2)cc1` [SB-211743] reads 27%; that for `O=C(NOCC1CC1)c1ccc(F)c(F)c1Nc1ccc(I)cc1Cl`, 0%; that for `NS(=O)(=O)c1cccc(-c2ccc3ncc(N4CCOCC4)nc3c2)c1` [GSK1535721], 0%. For the molecule `Cn1ccc2ncnc(Oc3ccc(NC(=O)Nc4ccncc4)c(Cl)c3)c21`, the “%Inh” value stood at 0%. The result for `NS(=O)(=O)c1cccc(-c2ccc3nccc(-c4cccc(S(N)(=O)=O)c4)c3c2)c1` [GW867253] reads 11%; that for `CCc1nc(-c2cccc(C)c2)c(-c2ccnc(NCc3ccccc3)c2)s1`, 2%. The result for `O=C(Nc1cccc(-c2nn3ncccc3c2-c2ccnc(Nc3cccc(C(F)(F)F)c3)n2)c1)c1c(F)cccc1F` [GSK299495] reads 5%. In the case of `O=c1cc(N2CCOCC2)nc2n(Cc3cccc(F)c3)ccn12` [GSK2297430], the “%Inh” value came out at 0%. The result for `O=C1NC(=O)C(N2CCc3ccccc32)=C1c1cccc(Cl)c1` [SB-408010] reads 21%; that for `Cl.Oc1cccc(Nc2ccnc3cc(-c4ccncc4)ccc23)c1` [GW494601], 0%; that for `COc1ccc(COc2cc(-n3cnc4ccccc43)sc2C(N)=O)cc1` [GSK1024304], 5%.

On to `COc1ccc(Nc2ncc(C#N)c(Nc3ccccc3C(N)=O)n2)cc1N1CCN(C)CC1.Cl` [GSK1558669], for which the “%Inh” value was found to be 11%. As to `Cc1cn2c(=O)cc(N3CCOCC3)nc2n1Cc1cccc(Cl)c1Cl` [GSK2334006], the “%Inh” value is 0%. For the molecule `N#Cc1c(N2CCOCC2)sc(-c2ccn[nH]2)c1-c1ccc(Cl)cc1`, the “%Inh” value was found to be 2%. The result for `N#Cc1ccc(-c2cc(-c3c[nH]nc3-c3ccccn3)ccn2)cc1` [GW693028] reads 0%; that for `Cc1nnc(-c2ccc3occ(-c4ccc(C(C)O)cc4)c3c2)o1` (centres unmarked), 3%; that for `Cc1c(Cn2c(C)nn3c(=O)cc(N4CCOC(C)C4)nc23)cccc1C(F)(F)F` (centres unmarked) [GSK2344444], 0%.
